Reference: the supplement of paper PMC4237247
Where a name gives a salt, the structure may show the parent alone.

tested on: HeLa; assay: percent cells in G2/M phase; higher = more G2/M arrest; settings: 10 µM; 20 h
Description: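 HTS of 79,827 drug-like compounds at 10 uM. HeLa cells in 384-well plates were treated for 20 h, fixed, stained with Vybrant DyeCycle Green and scanned on an Acumen eX3 cytometer to give per-well cell cycle profiles (% cells in each phase). The plate Z' was 0.51. Only hits are listed: G1 hits >4 SD and S hits >5 SD from the mean.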

How did the “percent cells in G2/M phase” value turn out when `O=C1c2c(O)ccc(O)c2C(=O)c2c(NCCNCCO)ccc(NCCNCCO)c21` [Mitoxantrone dihydrochloride] (hit class: G1-phase inhibitor) was run?
The value was 0.73%.

`c1ccc2c(c1)Nc1nc3ccccc3nc1O2` (hit class: G1-phase inhibitor) was tested. Which “percent cells in G2/M phase” value did it give?
Its value is 21.4%.

Which “percent cells in G2/M phase” value does the source give for `Cn1c(SCc2ccccc2)nc2ccccc2c1=O` (hit class: S-phase inhibitor) here?
The value was 15.4%.

With `O=C(COc1ccc(Cl)cc1)NC(Cc1c[nH]c2ccccc12)C(=O)O` (configuration not stated) (hit class: G1-phase inhibitor) as the compound, how does the “percent cells in G2/M phase” value read?
Its value is 20.6%.

With `COc1ccc(C(=O)c2coc3ccc(OC)cc3c2=O)cc1` (hit class: G1-phase inhibitor) as the compound, how does the “percent cells in G2/M phase” value read?
Its value is 19%.

With `Cc1cc(N2CCCCC2)c(F)cc1[N+](=O)[O-]` (hit class: S-phase inhibitor) as the compound, how does the “percent cells in G2/M phase” value read?
The value was 22.3%.

`Cc1ccc(-c2cc(-c3ccccc3Cl)[nH]n2)c(O)c1` (hit class: G1-phase inhibitor) was tested. Which “percent cells in G2/M phase” value did it give?
The value was 17.1%.

With `C[C@@H]1CCC[C@H](C)N1NC(=O)c1ccc(Cl)c(S(N)(=O)=O)c1` [Clopamide] (hit class: G1-phase inhibitor) as the compound, how does the “percent cells in G2/M phase” value read?
The value was 15.9%.

With `CC(=O)C1=C(O)C(=O)N(CC(=O)O)C1c1ccccc1F` (configuration not stated) (hit class: S-phase inhibitor) as the compound, how does the “percent cells in G2/M phase” value read?
Its value is 12.9%.

For `Nc1ccn([C@H]2CC[C@@H](CO)O2)c(=O)n1` [Zalcitabine] (hit class: S-phase inhibitor), which “percent cells in G2/M phase” value is on record?
Its value is 29.8%.

Which “percent cells in G2/M phase” value does the source give for `COc1ccc(CSc2nncn2N)cc1` (hit class: S-phase inhibitor) here?
Its value is 15.1%.

How did the “percent cells in G2/M phase” value turn out when `COc1c(C)c2c(c(O)c1C/C=C(\C)CCC(=O)O)C(=O)OC2` [Mycophenolic acid] (hit class: S-phase inhibitor) was run?
The value was 28.6%.

`Cc1cc([N+](=O)[O-])ccc1NCc1ccc(F)c(F)c1` (hit class: G1-phase inhibitor) was tested. Which “percent cells in G2/M phase” value did it give?
The value was 18.3%.

How did the “percent cells in G2/M phase” value turn out when `C[C@@H]1C[C@H]2[C@@H]3C[C@H](F)C4=CC(=O)C=C[C@]4(C)[C@@]3(Cl)[C@@H](O)C[C@]2(C)[C@H]1C(=O)COC(=O)C(C)(C)C` [Clocortolone pivalate] (hit class: S-phase inhibitor) was run?
Its value is 30.1%.

For `CCN(CC)Cc1c(O)ccc2c(=O)c(-c3ccccc3)coc12` (hit class: S-phase inhibitor), which “percent cells in G2/M phase” value is on record?
The value was 17%.

`COc1[nH]c2ccccc2c1C=NO` (hit class: S-phase inhibitor) was tested. Which “percent cells in G2/M phase” value did it give?
Its value is 12.8%.

For `CC[C@@H](C(=O)[C@@H](C)[C@@H](O)[C@H](C)CCc1ccc(C)c(O)c1C(=O)O)[C@H]1O[C@](CC)([C@H]2CC[C@](O)(CC)[C@H](C)O2)C[C@@H]1C` [Lasalocid sodium salt] (hit class: G1-phase inhibitor), which “percent cells in G2/M phase” value is on record?
The value was 16.8%.
